Here are results for four molecules from PubChem BioAssay (NCATS).

Records with an inconclusive call do not appear. The source made the active and inactive calls. The call rests on the fitted dose curve; in most records, active means well fitted curve in the direction sought with a large enough effect; inconclusive means small, poorly fitted or top-dose-only effect, or another doubt; inactive means no such curve, though single readings can be large; an effect the other way counts as inactive or inconclusive.

Tested on in the first test: not listed separately
Kind of test: Primary fluorescence-based thiol-reactive (MSTI) qHTS assay for identification of artifact compounds. (AID 1845221).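 Further: thiol-reactive compounds lower the probe fluorescence signal; nearly all actives have a fitted effect of over 65% in size.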 Particulars: MSTI thiol-reactivity probe, 1 h; series mostly up to 53.8 µM. An outline of the steps: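 Probe: MSTI 4 uM, PBS pH 7.4, 2% DMSO. Incubation 1 h, RT, light-protected. Readout fluorescence 525/598 nm.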
Turning to `C=C[C@H]1CN2CC[C@H]1C[C@H]2[C@H](O)c1ccnc2ccc(OC)cc12`, the outcome was inactive.
Same read-out and setting: the entry for `O=C(CCCN1CC=C(n2c(=O)[nH]c3ccccc32)CC1)c1ccc(F)cc1` is “inactive”.
Same read-out and setting: for `O=C1[C@H](CC[C@H](O)c2ccc(F)cc2)[C@@H](c2ccc(O)cc2)N1c1ccc(F)cc1` the value was “inactive”; for `CC[C@]12CCCN3CCc4c(n(c5ccccc45)C(=O)C1)[C@@H]32`, “inactive”.

For another test, the system named is Nanoluciferase (engineered Oplophorus gracilirostris luciferase). Kind of test: Primary Nanoluciferase (NLuc) qHTS assay for identification of artifact compounds. (AID 1845222). The following applies: NLuc-conditioned medium, Nano-Glo luminescence, 5 min; series mostly up to 54.1 µM. An outline of the steps: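 Diluted conditioned medium from NLuc-expressing S16 cells treated with compounds for 15 min at room temperature, then Nano-Glo substrate added; luminescence read after 5 min. Percent inhibition versus no-enzyme and DMSO controls fitted to 4-parameter Hill equation.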
A general note: qHTS replaces the single test concentration by a dilution series.
In the case of `C=C[C@H]1CN2CC[C@H]1C[C@H]2[C@H](O)c1ccnc2ccc(OC)cc12`, the molecule was classed as inactive.
Regarding `O=C(CCCN1CC=C(n2c(=O)[nH]c3ccccc32)CC1)c1ccc(F)cc1`, the call was inactive.
Same read-out and setting: the entry for `O=C1[C@H](CC[C@H](O)c2ccc(F)cc2)[C@@H](c2ccc(O)cc2)N1c1ccc(F)cc1` is “inactive”; for `CC[C@]12CCCN3CCc4c(n(c5ccccc45)C(=O)C1)[C@@H]32` it is “inactive”.

Tested on in the next test: not listed separately
The test is described as follows: Primary redox qHTS assay for identification of artifact compounds. (AID 1845223). Particulars: Amplex Red/HRP redox cycling with DTT, fluorescence; series mostly up to 53.8 µM. An excerpt:
PI: Alexander Tropsha Ph.D.
UNC Eshelman School of Pharmacy
University of North Carolina, Chapel Hill, North Carolina
Hits from high-throughput screening (HTS) of chemical libraries are often false positives due to their interference with the assay detection technology. In response to this problem, we generated the largest publicly available library of chemical liabilities and developed a free webtool to predict HTS artifacts, both of which are described herein. More specifically, we generated, curated, and integrated HTS datasets for thiol reactivity, redox activity, and luciferase (firefly and nano) activity. Using these curated datasets, we developed and validated several Quantitative Structure-Interference Relationship (QSIR) models to predict nuisance behavior. […] These models were employed for virtual profiling of the National Center for Advancing Translational Science's (NCATS) in-house library, and 256 compounds for each assay were selected for the experimental validation of nuisance behavior. The BA for these external predictions ranged from 58 to 78% for compounds within the applicability domains of the models. […] The models developed in this study, along with aggregation models previously developed by our group (SCAM Detective) were implemented in "Liability Predictor," an online tool which may be used as part of chemical library design or for triaging HTS hits. Both the models and the curated datasets are publicly available at https://liability.mml.unc.edu/.
SEQUENCE No. (e.g., 1, 2, 3, etc.); […] (e.g., Cells, Incubation, Reagent, etc.); VALUE; DESCRIPTION.
1; Reagent; 3 uL; Amplex Red and HRP mixture.
2; Compounds and control; 16 nL; Kalypsis pin tool (Wako USA) equipped with a 1536-well pin head. […]
6; Detection; Fluorescence, ViewLux microplate reader, 525 nm excitation, 598 nm emission.
NOTES (numbers refer to Sequence numbers above)
1. 3 uL of a mixture containing Amplex Red (25 uM final concentration) and horseradish peroxidase (HRP; 250 mU/mL final concentration) in assay buffer (HBSS) was dispensed into all wells of a 1536-well assay plate (solid-bottom black plate; Greiner Bio One, Monroe, NC).
2. A Wako Pin-tool (Wako Automation, Richmond, VA) was used to transfer 16 nL of compounds (consisting of 7-plates in qHTS format, final concentration range 18.3 nM to 114 uM) or control DA3003 (final concentration range 1.22 nM to 40 uM).
3. 15 min. incubation at room temperature protected from light.
4. 1 uL of DTT (prepared fresh; final concentration 250 uM) was dispensed for a final assay volume of 4 uL.
5. Plates were centrifuged (121xg, 15 seconds) and incubated for 30 minutes at room temperature protected from light.
6. Samples were read for fluorescence (Ex/Em = 525(20)/598(25) nm) on a ViewLux CCD imager (PerkinElmer). […]
On to `C=C[C@H]1CN2CC[C@H]1C[C@H]2[C@H](O)c1ccnc2ccc(OC)cc12`, for which the result was inactive.
With `O=C(CCCN1CC=C(n2c(=O)[nH]c3ccccc32)CC1)c1ccc(F)cc1`, the result was inactive.
Still for that read-out and setting: the entry for `O=C1[C@H](CC[C@H](O)c2ccc(F)cc2)[C@@H](c2ccc(O)cc2)N1c1ccc(F)cc1` is “inactive”; for `CC[C@]12CCCN3CCc4c(n(c5ccccc45)C(=O)C1)[C@@H]32` it is “inactive”.
